Results on 40 molecules are retold here after PubChem BioAssay (NCI).

Compounds without any hit were thinned out: in the full panel of roughly 83,000, 20% have a hit.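 Activity criterion: percent growth below 10, measured after cells in 96-well plates were exposed to a single compound concentration for 48 hours.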 Unmarked numbers belong to inactive results. Calls of active or inactive are those of the source.

The subject of the assay is NCI-H23 lung. Nature of the assay: NCI-60 one-dose screen, 48 h (100 = growth as untreated, 0 = no growth, -100 = all killed). The conditions noted are these: 10 µM unless noted. The method, then:
Growth inhibition of the NCI-H23 human Non-Small Cell Lung tumor cell line is measured as a screen for anti-cancer activity. Cells are grown in 96 well plates and exposed to the test compound for 48 hours. Compounds are tested at a single concentration, which is 10^-5 M for most compounds. The reported endpoint is percent growth (GI% or GIPRCNT), where numbers from 0 - 100% represent growth inhibition, and numbers from -100% - 0 represent cell death. For example, a value of 40 represents 60% growth inhibition. A value of 0 means no net growth occurred over the course of the experiment. A value of -40 indicates 40% of cells at the beginning of the experiment died by the end of the experiment. A value of -100 means all cells are dead at the end of the experiment.
NCI-60 Human Tumor Cell Lines Screen was performed using the standard one-dose NCI protocol, which is described in more detail at https://dtp.cancer.gov/discovery_development/nci-60/default.htm.
Compounds with GIPRCNT values below 10 were considered active. Activity score was based on GIPRCNT using the following formula: […]
Score is 0 for GIPRCNT values of 100 or above, 50 for GIPRCNT values of 0, and 100 for GIPRCNT values of -100.
Consider `c1ccc2nc(Cn3cc[n+](Cc4ccc5ccccc5n4)c3)ccc2c1`, for which the growth is 48.7%.

Take `Fc1cccc(F)c1C#Cc1ccc2cccnc2c1`: the growth was 79.5%.

With `CC1(C)N=C(N)N=C(N)N1c1cccc(CCCCc2ccccc2)c1`, the growth was 10.8%.

Take `O=C(O)c1cccc2oc(-c3ccccc3O)nc12`: the growth was 54.4%.

In the case of `O=C(Nc1ccc(-n2ccc3c(NC(=O)c4ccccc4)ncnc32)cc1)c1ccc(Cl)c(C(F)(F)F)c1`, the growth was 56.5%.

In the case of `Cc1c(Cl)ccc2c(C(=O)Cl)cc(-c3ccccc3)nc12`, the growth was 98.8%.

In the case of `COc1ccc2c(c1)O/C(=C/c1ccc(OCC(=O)Nc3ccc(S(N)(=O)=O)cc3)cc1)C2=O`, the growth was 100%.

`NC(=O)C1=C[C@H]2[C@H]3C=C[C@@]2(O)C(=O)O[C@@H]3O1`: the growth was 67%.

`CS(=O)(=O)Nc1cccc(-c2ccc3ncnc(Nc4cncc(Cl)c4)c3c2)c1`: the growth was 47.1%.

As to `C=C1C(=O)O[C@H]2[C@H]1CC/C(COC(=O)CCCC(=O)OC/C1=C/CC[C@@]3(C)O[C@H]3[C@H]3OC(=O)C(=C)[C@@H]3CC1)=C\CC[C@@]1(C)O[C@@H]21`, the growth was 29.2%.

Consider `O=C(c1cc(-c2ccc(Cl)cc2)nc2ccccc12)N1N=C(c2ccccc2)CC1c1cc(-c2ccccc2)nn1-c1ccccc1` (stereo not given), for which the growth is 72.5%.

On to `COc1ccc(-c2nn(-c3ccc(NC(=O)Nc4cc(C(F)(F)F)cc(C(F)(F)F)c4)cc3)cc2-c2ccncc2)cc1Cl`, for which the growth was 8.51% (active).

Consider `O=C(NOC1OC(CO)C(O)C(O)C1O)Nc1ccccc1` (stereo not given), for which the growth was 104%.

Consider `O=C(Nc1ccc(-n2cc(-c3ccncc3)c(-c3ccc(O)c(Cl)c3)n2)cc1)c1ccc(Cl)c(Cl)c1`, for which the growth was 43.7%.

On to `O=c1[nH]ccc2nc(N3CCC(O)CC3)nc(Nc3cccc(C(F)(F)F)c3)c12`, for which the growth was 62.2%.

In the case of `CC(CN(C)C)CN1c2ccccc2CCc2ccccc21` (stereo not given), the growth was 83.3%.

Turning to `CCn1c(SCC(=O)c2ccc(Br)cc2)nnc1-c1cc2c([nH]c3ccccc32)c(-c2cccc(O)c2)n1`, the growth was 85.2%.

Turning to `CC(=O)Nc1ccc([I+]c2ccc([N+](=O)[O-])cc2)cc1`, the growth was 84.6%.

In the case of `C=C1C(=O)O[C@H]2[C@H]1CC/C(C(=O)NCCOCCOCC(=O)Nc1ccc(OC)c(C(N)=O)c1O)=C\CC[C@@]1(C)O[C@@H]21`, the growth is 97.7%.

For `COc1ccc(-c2[nH]c3ccccc3c2/C=C(\C#N)S(=O)(=O)c2ccccc2)cc1`, the growth was 17.5%.

Take `CCc1cccc(-c2ccccc2)c1`: the growth was 107%.

Turning to `O=C(CSc1nnc(-c2cc3c([nH]c4ccccc43)c(-c3cccc(O)c3)n2)n1-c1ccccc1)c1ccccc1`, the growth was 80.2%.

Turning to `C=CC(C)(O)CCC1C(=C)CCC2C(C)(C)CCCC12C` (stereo not given), the growth was 94.2%.

On to `CCc1cccc(C)c1NC(=O)c1sc2nc3c(cc2c1N)CCCCC3`, for which the growth is 45.3%.

Consider `Cc1nccc2c3ccc(OCc4cn(Cc5ccc(Br)cc5)nn4)cc3n(CCCc3ccccc3)c12`, for which the growth is 82.5%.

Regarding `O=C(NCCNc1nccc(-c2c(-c3cccc(O)c3)nc3sccn23)n1)Nc1cccc(C(F)(F)F)c1`, the growth is 96.2%.

As for `O=C(Nc1ccc(-n2ccc3c(NC(=O)c4ccccc4)ncnc32)cc1)Nc1ccc(Cl)c(Cl)c1`, the growth was 18.7%.

Take `CCCCOc1nc2ccc(Cl)cc2cc1/C=C/C(=O)/C=C/c1ccc(Cl)cc1`: the growth is 79.8%.

Take `Cn1cnc([N+](=O)[O-])c1N1c2ccncc2Sc2ccncc21`: the growth was 91.2%.

With `CC(C)CCC[C@@H](C)[C@H]1CC[C@H]2[C@@H]3CC=C4N(c5ccccc5)C(=O)CC[C@]4(C)[C@H]3CC[C@]12C`, the growth is 97.2%.

Turning to `COC(=O)c1oc2c(C(=O)/C=C/c3ccc(OC)cc3)c(OCCN3CCOCC3)ccc2c1C`, the growth is 18.7%.

Turning to `CC(C)CNCC(O)COc1ccc(C(C)(C)c2ccc(OCC(O)CNCC(C)C)cc2)cc1` (stereo not given), the growth was 84.4%.

Regarding `CCOC(=O)NNc1nncc2ccccc12`, the growth was 95.4%.

Regarding `CC1(C)N=C(N)N=C(N)N1c1ccc(OCC(=O)Nc2ccccc2)c(Cl)c1`, the growth was 24%.

Turning to `CN1CCN(C(=O)/C=C/c2ccc([N+](=O)[O-])o2)CC1`, the growth is 98.1%.

Take `O=C1OC(N(Cc2ccc(Cl)cc2)c2ccccc2)c2ccccc21` (stereo not given): the growth was 99.7%.

On to `Nc1ncnc2c1ccn2-c1cccc(NC(=O)c2cccc(C(F)(F)F)c2)c1`, for which the growth was 90.6%.

Consider `COc1ccc2c(c1)OC(N(C(C)=O)C(C)=O)=C(C#N)C2c1ccc(F)cc1` (stereo not given), for which the growth was 50.9%.

Consider `O=C(CSc1nnc(-c2ccccc2)o1)Nc1ccc(C(=O)/C=C/c2ccccc2)cc1`, for which the growth was 77.6%.

`FC(F)(F)c1cccc([Si](F)(c2cccc(C(F)(F)F)c2)c2cccc(C(F)(F)F)c2)c1`: the growth is 43.4%.
